Assay results reported in PubChem BioAssay AID1220 (Sanford-Burnham Center for Chemical Genomics, 2008).
In all, about 190,000 compounds went through this assay and about 1,300 (0.68%) were called active. The list comes from a sample in which actives are over-represented; it also holds similar structures and randomly drawn compounds. A number with no mark means an inactive call. Cut-off read from the data, not from the text of the source: active = inhibition above about 50%; inactive = the rest.

molecular target: Mannose-6-phosphate isomerase (Homo sapiens) (UniProt P34949); assay: human PMI inhibitors, high substrate, primary screen, biochemical, fluorescence intensity, high mannose 6-phosphate (AID 1220); conditions: recombinant PMI enzyme, coupled fluorescence intensity; at 20 µM; active compounds read high
Sequence (P34949 whole entry, looked up): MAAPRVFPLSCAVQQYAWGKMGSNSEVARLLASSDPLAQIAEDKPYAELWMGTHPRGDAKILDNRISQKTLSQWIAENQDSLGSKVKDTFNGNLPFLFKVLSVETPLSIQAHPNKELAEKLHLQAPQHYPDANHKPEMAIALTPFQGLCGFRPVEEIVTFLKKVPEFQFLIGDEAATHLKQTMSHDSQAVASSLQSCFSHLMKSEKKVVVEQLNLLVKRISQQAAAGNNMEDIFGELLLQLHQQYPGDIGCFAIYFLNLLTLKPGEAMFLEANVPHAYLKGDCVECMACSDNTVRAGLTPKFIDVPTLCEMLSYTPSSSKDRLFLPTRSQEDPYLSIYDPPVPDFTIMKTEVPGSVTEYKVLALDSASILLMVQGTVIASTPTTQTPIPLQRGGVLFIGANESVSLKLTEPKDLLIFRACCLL

With `CCc1[nH]c(=O)[nH]c1C(C)S(=O)(=O)c1ccc(C)cc1` (stereo not given) the inhibition was 70.3% (active).
For `CN1CCN(CC(O)(c2ccc(Cl)cc2)c2ccc(Cl)cc2)CC1`, the inhibition was 55.4% (active).
With `Oc1ccc(N2CCN(Cc3ccc(OCCCN4CCCCC4)cc3)CC2)cc1` the inhibition was 58.4% (active).
For `CCOC(=O)c1cc2cc3ccccc3cc2[nH]1`, the inhibition was 53.2% (active).
For `CCCC(=O)Nc1cc(OC)c(NC(=O)NC2CCCCC2)cc1OC`, the inhibition was 51.8% (active).
With `C=CCOc1cc(OC)c(OC)c(OC)c1` the inhibition was 54.8% (active).
`CC1(C)CC(=O)C(C=Nc2cccnc2/N=C/C2=C(O)CC(C)(C)CC2=O)=C(O)C1` was tested, and the inhibition was 58.8% (active).
`CCN(CC)c1ccc(O)c(C=Nc2ccc(C)c(C)c2)c1` was tested, and the inhibition was 57% (active).
For `CCN(CC)c1ccc(N=Cc2cc(Br)ccc2O)cc1`, the inhibition was 63.1% (active).
For `COc1cc(OC)c2c(O)c3c(c(-c4c5c(c(O)c6c(OC)cc(OC)cc46)CO[C@@H](C)[C@H]5O)c2c1)[C@H](O)[C@H](C)OC3`, the inhibition was 54.8% (active).
`O=[N+]([O-])c1cc(-c2ccc(C(=S)N3CCOCC3)o2)ccc1Cl` was tested, and the inhibition was 61% (active).
In the case of `CN1CSC2=C(C#N)C(c3cccc(OCc4ccccc4)c3)CC(=O)N2C1` (stereo not given), the inhibition is reported as 59.9% (active).
For `COc1cc(C2CC(=O)N3CN(Cc4ccccc4)CSC3=C2C#N)ccc1OCc1ccccc1` (stereo not given), the inhibition was 66.3% (active).
`COc1cc(C2CC(=O)N3CN(Cc4ccco4)CSC3=C2C#N)ccc1OCc1ccccc1` (stereo not given) was tested, and the inhibition was 74.4% (active).

In order of falling inhibition:
1. N#CC1=C2SCN(Cc3ccccc3)CN2C(=O)CC1c1ccc2c(c1)OCO2 (stereo not given)  47.4%
2. O=[N+]([O-])c1cccc(-c2ccc(C(=S)N3CCOCC3)o2)c1  47%
3. COc1ccc(N=Cc2cc(Cl)ccc2O)cc1Cl  40.6%
4. O=C(/C(=N/N=C/c1ccc(O)c(O)c1O)c1ccccc1)c1ccccc1  30.5%
5. O=C(/C(=N/N=C/c1ccc(O)c(O)c1)c1ccccc1)c1ccccc1  24.9%
6. O=C(NCCN1CCN(c2ccccc2)CC1)C1(S(=O)(=O)c2ccc(Cl)cc2)CC1  18%
7. CN1CCc2cc3c(c4c2[C@H]1[C@H](O)c1ccccc1-4)OCO3  16.9%
8. CCCCOc1ccc(CN2CCCCC2)cc1  14.9%
9. COC(=O)C1CCN(Cc2ccc(OCCCN3CCN(c4ccc([N+](=O)[O-])cc4)CC3)cc2)CC1  14%
10. Oc1ccc(Br)cc1C=Nc1ccc(Cl)cc1  13.7%
11. COC(=O)N/N=C/c1cc(Br)ccc1O  13.6%
12. COc1ccccc1NC(=O)c1ccccc1S(=O)(=O)c1ccccc1[N+](=O)[O-]  12.3%
13. CCCCC(=O)Nc1cc2nn(-c3ccc(OC)cc3)nc2cc1C  10.9%
14. CC1CCN(C(=O)CSc2nnc(CNc3ccc(F)cc3)n2Cc2ccco2)CC1  10.7%
15. NCC(O)(c1ccc(Cl)cc1)c1ccc(Cl)cc1  10.4%
16. NS(=O)(=O)c1cccc(NC(=O)CN2CCN(Cc3ccc4c(c3)OCO4)CC2)c1  10%
17. Cc1ccc(N=Cc2sccc2C)cc1C  8.8%
18. CN1CCc2ccccc2C1C1CCNCC1 (stereo not given)  8.3%
19. CC(C)OC(=O)c1cc2ccccc2[nH]1  7.4%
20. COc1ccc2c(c1O)-c1ccccc1CCN(C)C2  7.3%
21. COc1cc(OCC(N)=O)cc(OC)c1OC  7.1%
22. C=CCOc1ccc(/C(CC)=N/O)c(OC)c1  6.3%
23. COc1ccc(NC2=C(Cl)C(=O)N(CCc3ccccc3)C2=O)cc1  4.8%
24. CN1CCN(CC(C)(C)NS(=O)(=O)c2ccc(Cl)cc2)CC1  3.4%
25. CCOC(=O)C1(CCc2ccccc2)CCN(Cc2ccc(OC)cc2)CC1  3.3%
26. CCCCC(=O)Nc1cc(OC)c(NC(=O)C2CCCCC2)cc1OC  2.5%
27. COc1ccccc1CC(=O)Nc1ccc(O)cc1C(=O)O  2.5%
28. COc1cc(OC)c2c(c1)OC(c1ccc(OC)c(OC)c1)C(O)C2=O (stereo not given)  1.6%
29. Cc1ccc2nc(SC(C(=O)c3ccccc3)c3ccccc3)nc(C)c2c1 (stereo not given)  1.4%
30. O=C(CCC1COc2ccccc2O1)NCc1ccccc1 (stereo not given)  0.9%
31. CN1CCN(C(=O)C2=C[C@H](C(C)(C)C)C[C@H](OCCCCO)O2)CC1  0.2%
32. CCCN1C2CCCC1CC(NC(=O)c1ccccc1OCC)C2 (stereo not given)  0%
33. COc1ccc(C2CC(=O)N3CN(c4ccccc4F)CSC3=C2C#N)cc1OC (stereo not given)  -0.4%
34. COc1ccc(Cl)cc1NC(=O)NC1CCCCC1  -2.2%
35. COCCN(C(=O)CSc1nnc(-c2ccccc2F)n1C)c1c(N)n(Cc2ccccc2)c(=O)[nH]c1=O  -3.1%
36. O=C(NC1CCCCC1)c1ccc(NS(=O)(=O)c2cccc3cccnc23)cc1  -3.4%
37. Cc1cc2c(cc(C(=O)OCC(=O)NCc3ccco3)n2C)s1  -6.2%
38. CC(=O)c1cccc(NC(=O)/C(=C\c2cccnc2)NC(=O)c2ccco2)c1  -6.2%
39. CC1(C)CC(=O)C(/C=N/c2ccccn2)=C(O)C1  -6.9%
40. CCCC1=[N+](CC(C)=O)CCn2c(C)ccc21  -7.3%
41. S=C(c1ccc(-c2ccc(Cl)c(Cl)c2)o1)N1CCOCC1  -7.4%
42. NS(=O)(=O)c1ccc(CCNC(=O)NC2(C(F)(F)F)Oc3ccccc3O2)cc1  -9.2%
43. CCOC(=O)c1cc2cc(OC)ccc2[nH]1  -9.7%
44. CCOC(=O)c1nc(C)n(-c2cc(OC)c(Cl)cc2Cl)n1  -10.2%
45. C=CCn1c(SCC(=O)NC(=O)NC)nnc1C1CCCCC1  -11.2%
46. COc1cccc(C2CC(=O)N3CN(c4ccccc4F)CSC3=C2C#N)c1 (stereo not given)  -11.4%
47. C/C(=N\NS(=O)(=O)c1ccc(C)c([N+](=O)[O-])c1)c1ccc2c(c1)OCO2  -16.6%
48. CC1(N2CCOCC2)C(=O)c2ccccc2C1=O  -17.3%
49. CC1(C)CC(=O)C(/C=N/c2ncccc2C(=O)O)=C(O)C1  -18.7%
50. COc1ccc(C2CC(=O)N3CN(c4ccc(C)c(Cl)c4)CSC3=C2C#N)cc1OC (stereo not given)  -27.1%
51. CCc1c(C(C)S(=O)(=O)c2ccc(C)cc2)[nH]c(=O)n1-c1ccc(OC(F)(F)F)cc1 (stereo not given)  -28.2%
52. COc1cc(OC)c2c(c1)C(=O)OC2  -32.4%
53. CCc1c(C(C)S(=O)(=O)c2ccc(C)cc2)[nH]c(=O)n1-c1ccc(C)cc1 (stereo not given)  -35.3%
54. CC1CC2(CCCCC2)Nc2c1ccc1ccccc21 (stereo not given)  -36.7%
55. CCc1ccc(C2CC(=O)N3CN(c4ccccc4)CSC3=C2C#N)cc1 (stereo not given)  -47.1%
56. Cc1cc(=S)cc(C)n1CCO  -138%
